CRFR2-BP ag: agonists of human CRF-binding protein/CRF-R2 receptor complex. HEK293 CRF-R2/CRF-BP, calcium dye fluorescence (FLIPR); percent of saturating CRF peptide response. activation, % at 13.2 µM. 350,000 tested, 0.46% active;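 active = activation of at least 50%, plus an integration ratio under a set limit after plate pattern correction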
MEKK3 PB1 HTS: raises or lowers MEK5 binding to the human MEKK3 PB1 domain. bead-based flow cytometry, Alexa488-MEK5 binding to MEKK3; actives lie on both sides; 0 = blocked by unlabeled MEK5, 100 = vehicle. binding response (% of control), % at 10 µM. 290,000 tested, 1.4% active;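 active = binding response more than 3 SD above or below the average of its plate-row segment, actives on both sides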;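 also: Alexa488 bead fluorescence after subtracting the streptavidin-only scavenger bead signal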
Target sequence (Q99759 whole entry, looked up, the tested form may be a part): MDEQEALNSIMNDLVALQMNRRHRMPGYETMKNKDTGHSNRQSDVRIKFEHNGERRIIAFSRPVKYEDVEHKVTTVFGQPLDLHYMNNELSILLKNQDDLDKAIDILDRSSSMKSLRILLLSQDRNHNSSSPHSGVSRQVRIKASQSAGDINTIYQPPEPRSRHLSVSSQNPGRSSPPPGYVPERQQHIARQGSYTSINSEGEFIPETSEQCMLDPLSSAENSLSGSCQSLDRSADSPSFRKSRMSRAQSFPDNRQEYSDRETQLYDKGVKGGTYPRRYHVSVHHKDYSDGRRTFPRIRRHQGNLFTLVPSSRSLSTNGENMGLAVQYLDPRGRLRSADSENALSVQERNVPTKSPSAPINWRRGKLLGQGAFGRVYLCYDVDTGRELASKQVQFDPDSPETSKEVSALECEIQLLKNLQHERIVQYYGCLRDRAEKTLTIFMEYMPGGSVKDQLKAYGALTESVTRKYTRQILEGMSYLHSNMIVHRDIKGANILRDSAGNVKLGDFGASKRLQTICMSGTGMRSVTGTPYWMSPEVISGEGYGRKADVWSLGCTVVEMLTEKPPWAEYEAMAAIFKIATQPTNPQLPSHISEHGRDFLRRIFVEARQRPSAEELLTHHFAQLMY
CRFR2-BP antag: blocks CRF-induced signaling of the CRF-BP/CRF-R2 complex | HEK293 CRF-R2/CRF-BP, CRF-induced calcium fluorescence | inhibition, % at 11.8 µM | 350,000 tested, 0.59% active | AID 588475;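 active = inhibition of the ligand-induced calcium signal above about 50% at the single tested concentration, limit read from the data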
ABCB6 inh MLPCN: inhibitors of human ABC transporter ABCB6 | Q9NP58 | K562-ABCB6 porphyrin accumulation, flow cytometry, 1 h; stronger effect = lower value | fluorescence ratio to DMSO, % at 10 µM | 360,000 tested, 0.19% active | AID 602162;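 active = fluorescence ratio to DMSO below 75%, the collection mean minus 3 SD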;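 also: signal is porphyrin accumulated inside mitochondria; lower ratio means ABCB6 inhibition with less porphyrin fluorescence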
MEKK2wt PB1 HTS: raises or lowers MEK5 binding to wildtype human MEKK2 PB1 domain. 290,000 tested, 1.1% active. binding response (% of control), % at 10 µM. Q9Y2U5. bead flow cytometry, Alexa488-MEK5 binding to MEKK2 WT; actives lie on both sides. AID 1531; in the data active = binding response below about 67% or above about 130%
MEKK2mut PB1 HTS: signal of MEK5 binding to mutant human MEKK2 PB1 domain; bead flow cytometry, Alexa488-MEK5 binding to MEKK2 mutant; percent response, % at 10 µM; 290,000 tested, 0.35% active; in the data active = percent response above about 24%, passing the limit was not always enough
MEKK2wt confirm: raises or lowers MEK5 binding to wildtype human MEKK2, retest. shares compounds with MEKK3 PB1 HTS. bead flow cytometry, Alexa488-MEK5 binding to MEKK2 WT; actives lie on both sides. binding response (% of control), % at 10 µM. 5,900 tested, 2.4% active; in the data active = binding response below about 16% or above about 210%; inactive = in between
MEKK2mut-MEK5: signal of MEK5 binding to mutant human MEKK2, retest; AID 1893; shares compounds with MEKK3 PB1 HTS; 5,900 tested, 2% active; bead flow cytometry, Alexa488-MEK5 binding to MEKK2 mutant; percent response, % at 10 µM; in the data active = percent response mostly above about 71%, no sharp cut-off; inactive = mostly below about 38%;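 also: higher means compound restores mutant binding toward wildtype level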
MEKK3-MEK5 inh: MEKK3-MEK5 PB1 inhibition, single concentration confirmation; binding response (% of control), % at 10 µM; shares compounds with MEKK3 PB1 HTS; bead flow cytometry, Alexa488-MEK5 binding to MEKK3; stronger effect = lower value; 5,900 tested, 1.8% active; AID 1894;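 active = binding response below 72% of control, or above a set upper limit, though filed actives all read lower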
ABCB6 blocker 1: inhibitors of human ABC transporter ABCB6 | 700 tested, under 10 active | AID 602430 | shares compounds with ABCB6 inh MLPCN | ratio response (% of DMSO), % at 10 µM | K562-ABCB6 porphyrin accumulation, flow cytometry, 1 h; stronger effect = lower value;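 active = repeat-averaged ratio response below 75% of DMSO, the collection mean minus 3 SD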;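 also: median porphyrin fluorescence at 575 nm with 488 nm excitation from mitochondria; lower ratio means less porphyrin signal so ABCB6 inhibition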
Large screens that a line does not name were inactive (follow-up assays come after a bar, where shown); [ ] = remark or other dose. A selection: hits, their analogues and other compounds. The true share with any hit is near 2.9%.

O=C(O)C1CCN(c2ccc(Cl)nn2)CC1	none
O=C(CCN1C(=O)c2ccccc2C1=O)Nc1ccccc1C(F)(F)F	none
CCCCn1c(SCC(=O)Nc2cc(C)on2)nc2cc(S(N)(=O)=O)ccc21	none (no result: MEKK3 PB1 HTS, MEKK2wt PB1 HTS, MEKK2mut PB1 HTS)
COc1ccc(-c2csc3ncnc(Oc4cccc5ccc(C)nc45)c23)cc1	none
O=c1c2c(nc(NCCO)n1CC1CCCCC1)-c1ccccc1CC21CCCC1	ABCB6 inh MLPCN 61 | ABCB6 blocker 1 inactive
COc1ccc2c(-c3ccccc3)cc(SCC(N)=O)nc2c1	MEKK2wt PB1 HTS 9.0[inhibitor], MEKK2mut PB1 HTS 115.0 | MEKK2wt confirm inactive | MEKK2mut-MEK5 inactive | MEKK3-MEK5 inh inactive
COC(=O)c1sc2nc(C)nc(SCC(=O)Nc3sccc3C(N)=O)c2c1C	none (no result: MEKK3 PB1 HTS, MEKK2wt PB1 HTS, MEKK2mut PB1 HTS)
CN1CCc2c(sc(NC(=O)Cc3ccccc3)c2C(N)=O)C1	none
Cc1cc(NC(=O)c2cc(C)on2)n(-c2ccccc2)n1	MEKK3 PB1 HTS 74[inhibitor], ABCB6 inh MLPCN 72 | MEKK2wt confirm inactive | MEKK2mut-MEK5 inactive | MEKK3-MEK5 inh inactive | ABCB6 blocker 1 inactive
Cc1ccc(S(=O)(=O)Oc2ccccc2/C=N/N=C(N)N)cc1	MEKK2wt PB1 HTS 149 | MEKK2wt confirm inactive | MEKK2mut-MEK5 inactive | MEKK3-MEK5 inh inactive
Cc1ccc(NC(=O)COC(=O)C2=NN(c3ccccc3)C(=O)CC2)c(Br)c1	none (no result: MEKK3 PB1 HTS, MEKK2wt PB1 HTS, MEKK2mut PB1 HTS)
Cc1ccc(C)n1-c1nccc(-c2ccco2)n1	none
Cc1cc(OCC(=O)NC(C)(C)C)ccc1Cl	MEKK3 PB1 HTS 128 | MEKK2wt confirm inactive | MEKK2mut-MEK5 inactive | MEKK3-MEK5 inh inactive
O=C(c1ccccc1)c1ccccc1N1C(=O)C=CC1=O	none
CC(=O)Nc1ccc(-c2ccnc3c2CC(C(=O)Nc2cccc(OC(F)(F)F)c2)O3)cc1 (stereo not given)	ABCB6 inh MLPCN 74 (no result: CRFR2-BP ag, MEKK3 PB1 HTS, CRFR2-BP antag, MEKK2wt PB1 HTS, MEKK2mut PB1 HTS) | ABCB6 blocker 1 inactive
CCOC(=O)CC1C(=O)NCCN1c1nc2ccc(C)cn2c(=O)c1/C=C1\SC(=S)N(CC(C)C)C1=O (stereo not given)	CRFR2-BP ag 189.1, MEKK2wt PB1 HTS 55.0[inhibitor] | MEKK2wt confirm inactive | MEKK2mut-MEK5 inactive | MEKK3-MEK5 inh inactive
CC1CCCC(NC(=O)CSc2nnnn2C)C1C (stereo not given)	MEKK3 PB1 HTS 0.0[inhibitor], MEKK2wt PB1 HTS -8.0[inhibitor] | MEKK2wt confirm inactive | MEKK2mut-MEK5 inactive | MEKK3-MEK5 inh inactive
Cc1ccc(NC(=O)c2sc3ncn(CC(=O)N4CCOCC4)c(=O)c3c2C)c(Br)c1	none | ABCB6 blocker 1 inactive
CCN(CC)c1ccc(C=Nc2ccc(C#N)cc2)c(O)c1	MEKK2wt PB1 HTS 67.0[inhibitor] | MEKK2wt confirm inactive | MEKK2mut-MEK5 inactive | MEKK3-MEK5 inh inactive
CC(OC(=O)CNC(=O)c1ccc(F)cc1)C(=O)Nc1ccc(S(=O)(=O)N2CCOCC2)cc1 (stereo not given)	none (no result: MEKK3 PB1 HTS, MEKK2wt PB1 HTS, MEKK2mut PB1 HTS)
COc1cc(/C=C2/S/C(=N/S(=O)(=O)c3ccccc3)NC2=O)c([N+](=O)[O-])cc1OC	none
Nc1nonc1C(=O)NCCNCc1cc(Br)ccc1OCc1ccc(F)cc1	none
CCN1CCN(Cc2ccc(NC(=O)c3ccc(C)c(NC(=O)c4cncc(-c5cccs5)c4)c3)cc2C(F)(F)F)CC1	none (no result: MEKK3 PB1 HTS, MEKK2wt PB1 HTS, MEKK2mut PB1 HTS)
Cc1cccc(/C=C2\Sc3ccc(C(=O)N4CCC(C)CC4)cc3N(C)C2=O)c1	ABCB6 inh MLPCN 13 | ABCB6 blocker 1 inactive
O=C(Cn1cc(C(F)(F)F)cc(Cl)c1=O)NCc1ccccc1	none
COCCn1c(SCC(=O)NNC(=O)c2ccccc2)nc2ccccc21	none (no result: MEKK3 PB1 HTS, MEKK2wt PB1 HTS, MEKK2mut PB1 HTS)
O=c1cc(O)c2sc3nc(-c4ccccc4)cc(C(F)(F)F)c3c2[nH]1	MEKK3 PB1 HTS 8.0[inhibitor] | MEKK2wt confirm inactive | MEKK2mut-MEK5 inactive | MEKK3-MEK5 inh inactive
Cc1noc(C)c1NC(=O)N(C)C[C@H]1OCc2cn(nn2)CCCC(=O)N([C@@H](C)CO)C[C@@H]1C	none (no result: MEKK3 PB1 HTS, MEKK2wt PB1 HTS, MEKK2mut PB1 HTS)
COc1cccc(CNCCO)c1OCc1ccccc1	none
CCOC(=O)CC1C(=O)NCCN1c1nc2ccc(C)cn2c(=O)c1/C=C1\SC(=S)N(C(C)CC)C1=O (stereo not given)	none (no result: CRFR2-BP ag, CRFR2-BP antag, ABCB6 inh MLPCN)
COc1ccc(-c2nc(SCC(=O)Nc3nccs3)c(-c3ccc(Cl)cc3)[nH]2)cc1	none
Cc1nc2c(C(=O)N3CCCCC3)cnn2c(C)c1Cc1ccccc1F	none | ABCB6 blocker 1 inactive
Cc1n[nH]c(=S)n1/N=C/c1ccc(OCc2ccc(Cl)cc2)cc1	none
O=C(Cn1cc(C(=O)c2cccs2)c2ccccc21)NC1CCCCC1	ABCB6 inh MLPCN 60 | ABCB6 blocker 1 inactive
COc1cc(NC(=O)c2sc3ncn(CC(=O)N4CCCCC4C)c(=O)c3c2C)cc(OC)c1OC (stereo not given)	none (no result: MEKK3 PB1 HTS, MEKK2wt PB1 HTS, MEKK2mut PB1 HTS) | ABCB6 blocker 1 inactive
COc1ccc(NC(=O)CN2CCCCC2)cc1	none
CCN1CCN(Cc2ccc(NC(=O)c3ccc(C)c(NC(=O)c4nccnc4N)c3)cc2C(F)(F)F)CC1	none
CC(C)c1ccc(CC(=O)N2CCC2(C)C(=O)NS(=O)(=O)c2ccc(F)cc2F)cc1 (stereo not given)	none (no result: CRFR2-BP ag, MEKK3 PB1 HTS, CRFR2-BP antag, MEKK2wt PB1 HTS, MEKK2mut PB1 HTS) | ABCB6 blocker 1 inactive
COc1ccc(C(CNS(=O)(=O)c2cccc(F)c2)N2CCCC2)cc1 (stereo not given)	none (no result: MEKK3 PB1 HTS, MEKK2wt PB1 HTS, MEKK2mut PB1 HTS)
Cc1ccccc1-c1cnc(C(O)c2cccc(C)c2C)[nH]1 (stereo not given)	ABCB6 inh MLPCN 70.0 (no result: CRFR2-BP ag, MEKK3 PB1 HTS, CRFR2-BP antag, MEKK2wt PB1 HTS, MEKK2mut PB1 HTS) | ABCB6 blocker 1 inactive
COC(=O)c1ccccc1NC(=O)c1noc2c1CC(C(C)(C)C)CC2 (stereo not given)	ABCB6 inh MLPCN 69 | ABCB6 blocker 1 inactive
C/C(=N\Nc1ccc2nncn2n1)c1ccc(Br)s1	none
Oc1ccc2ccccc2c1CN1CCN(C/C=C/c2ccccc2)CC1	MEKK2wt PB1 HTS 140, MEKK2mut PB1 HTS 25 | MEKK2wt confirm inactive | MEKK2mut-MEK5 inactive | MEKK3-MEK5 inh inactive

Screening data as filed in PubChem BioAssay.
